Source: PubChem
ASM inhibitor: human S-ASM enzyme inhibition. P17405. placental ASM, HMU-PC fluorogenic substrate, 60 min. Potency, µM (doses to about 57.5 µM), for the others: top-dose activity change, negative = inhibition, most hits filed as inhibitors. 340,000 tested, 0.006% active. AID 504937; note: potency is the fitted concentration of half-maximal effect
Target sequence (P17405 47-631 limits assumed): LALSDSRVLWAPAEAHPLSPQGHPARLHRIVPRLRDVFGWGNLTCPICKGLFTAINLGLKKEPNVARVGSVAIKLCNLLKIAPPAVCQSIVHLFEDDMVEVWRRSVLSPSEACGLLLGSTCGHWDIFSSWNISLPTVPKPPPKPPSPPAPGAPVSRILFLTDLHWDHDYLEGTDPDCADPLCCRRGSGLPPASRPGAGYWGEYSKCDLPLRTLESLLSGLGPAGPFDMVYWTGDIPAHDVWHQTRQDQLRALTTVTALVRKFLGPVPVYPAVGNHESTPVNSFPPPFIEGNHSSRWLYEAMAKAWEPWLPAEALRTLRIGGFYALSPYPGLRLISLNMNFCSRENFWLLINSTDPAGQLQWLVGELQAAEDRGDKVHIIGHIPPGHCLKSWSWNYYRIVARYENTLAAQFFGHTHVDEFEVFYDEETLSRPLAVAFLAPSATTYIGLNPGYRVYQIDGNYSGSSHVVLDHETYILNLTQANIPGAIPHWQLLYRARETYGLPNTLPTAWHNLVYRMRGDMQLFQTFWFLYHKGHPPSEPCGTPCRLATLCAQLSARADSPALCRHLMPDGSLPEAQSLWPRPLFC
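Fluorescence read-out (Ex 386 nm, Em 447 nm) after stopping the reaction at pH 10. Enzyme: ASM from human placenta; substrate HMU-PC0, 9 uM final; 60 min, 37 °C. Compound preincubation 10 min, ambient temperature.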
TDP1 cell noCPT: qHTS for Inhibitors of human tyrosyl-DNA phosphodiesterase 1 (TDP1): qHTS in cells in absence of CPT; DT40 Tdp1-/- hTDP1 cells, no CPT, ATP luminescence, 48 h; AID 686978, 2013; 420,000 tested, 15% active; Potency, µM (doses to about 46.2 µM), for the others: top-dose activity change, negative = growth inhibition, hits mostly inhibitors; note: potency is the fitted concentration of half-maximal effect; % is set by controls: 0 for no effect and ±100 for the full control effect; nearly all actives have a fitted effect of over 55% in size
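Seeded 400 DT40-hTDP1 cells/well (vehicle DMSO, no 20 nM CPT); pinned compounds; ≥48 hr at 37 °C; CellTiter-Glo luminescence as viability measure.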
IL-1B inflam inh: inhibitors of inflammasome signaling (IL-1 beta secretion); activity change, % at 57.5 µM; 360,000 tested, 4.7% active; THP-1 LPS/ATP IL-1B secretion, AlphaLISA, 16 h; hits give low values; in the data active = activity change below about -50%; inconclusive = mostly about -30% to -49%; note: % is set by controls: 0 for no effect and ±100 for the full control effect
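Secreted IL-1B measured by AlphaLISA bead assay after 16 h compound exposure of THP-1 cells; compounds (final up to 57.5 uM) added 1 h before LPS (250 ng/mL) and ATP (1.25 mM) stimulation; lower signal means less secretion.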
HepG2 viability: HepG2 cytotoxicity, counter-screen for TGF-b inhibitors; HepG2 CAGA-GFP viability, ATP luminescence, 18 h; Potency, µM (highest dose often 46.1 µM), for inactives: at the highest dose activity change, negative = cytotoxicity, usual class: cytotoxic; 410,000 tested, 0.76% active; AID 588856; note: potency is the fitted concentration of half-maximal effect
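CellTiter-Glo luminescence gave cytotoxicity after 18 hours at 37 degrees C. The cells were HepG2 CAGA-GFP in 1% FBS DMEM, stimulated with 500 pg/mL TGF-beta after compound addition. %Activity was normalised to no-cell wells (complete cell-killing) and DMSO (no toxicity), and curves were fitted and classified.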
DT40 TDP1 CPT: DT40-hTDP1 cell growth loss with CPT. chicken DT40 Tdp1-/-;hTDP1 cells + 20 nM CPT, ATP luminescence, 48 h. Potency, µM (titrated, usually from 46.2 µM), for the others: at the highest dose activity change, negative = growth inhibition, most hits filed as inhibitors. 420,000 tested, 12% active. AID 686979; note: potency is the fitted concentration of half-maximal effect; % is set by controls: 0 for no effect and ±100 for the full control effect; nearly all actives have a fitted effect of over 55% in size
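Chicken DT40 Tdp1-/- cells complemented with human TDP1, 400 cells/well, exposed to compounds plus 20 nM camptothecin for at least 48 h at 37 C; viability read as ATP content by CellTiter-Glo luminescence.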
TGFb SMAD3 inh: blocks TGF-b signaling; HepG2 CAGA-GFP TGF-b/SMAD3 reporter, GFP fluorescence, 18 h; TGF-beta stimulated, 500 pg/mL final; 410,000 tested, 1.2% active; AID 588855; Potency, µM (top dose mostly 46.1 µM), inactives show at the highest dose activity, negative = inhibition, hits mostly inhibitors; note: potency is the fitted concentration of half-maximal effect; % is set by controls: 0 for no effect and ±100 for the full control effect; nearly all actives have a fitted effect of over 65% in size
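Inhibition was scored as loss of TGF-beta-induced (500 pg/mL final, 18 hours, 37 degrees C) GFP in HEPG2 cells carrying a CAGA-GFP reporter, in DMEM with 1% FBS. Well GFP was summed per cell; Activity was normalised to unstimulated and stimulated DMSO wells, then concentration-response fitting.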
* marks the source's active call; other numbers are inactive results; i = inactive; ? = inconclusive; nt = no result given; [ ] = dose if it differs, or a comment. The list is not random: actives were taken first. Their share in the collection is about 19%. Unless noted, calls come from the whole dose curve; as a rule, active = well fitted curve in the direction sought with a large enough effect; inconclusive = small, poorly fitted or top-dose-only effect, or another doubt; inactive = no such curve, though single readings can be large; an effect the other way counts as inactive or inconclusive.

SMILES	ASM inhibitor	TDP1 cell noCPT	IL-1B inflam inh	HepG2 viability	DT40 TDP1 CPT	TGFb SMAD3 inh
Cn1c(=O)n(C)c2cc(N3CCOCC3)c(NS(=O)(=O)c3ccc(Br)cc3)cc21	nt	?	nt	-27%	15µM*	21%
CN(C)c1cc(F)c(C=O)cc1F	nt	-2%	nt	6%	17%	0%
Cc1ccc(NC(=O)C2=C(O)c3sccc3N(C)S2(=O)=O)cc1	0%	21µM*	-17	4%	?	-26%
O=C(NNS(=O)(=O)c1ccccc1[N+](=O)[O-])c1ccc(F)cc1	?	16µM*	-11	-11%	?	-13%
COc1cccc(/C=C/c2nc(C#N)c(NCCN(C)C)o2)c1	nt	?	nt	-8%	-30%	-3%
O=C(Cn1cnc2c(oc3nc4c(cc32)CCCC4)c1=O)Nc1ccccc1	7%	?	14	-27%	-9%	-20%
O=C(c1cccs1)N1N=C(c2ccccc2)CC1c1ccccc1O (stereo not given)	-2%	?	-79*	-52%	-3%	?
Cc1ccc(C(=O)N(CC(=O)NC2CCCC2)c2cccc(F)c2)s1	-2%	-21%	-80*	-2%	3%	2%
O=C(Nc1ncccn1)c1cccc(F)c1	4%	32%	0	-3%	-1%	-6%
COc1ccc(/C=C(\C#N)C(=O)Nc2ccc3[nH]c(=O)[nH]c3c2)cc1	5%	-19%	2	-15%	-3%	-4%
COc1ccc2oc(C(=O)Nc3ccc(N4CCOCC4)cc3)c(C)c2c1	-2%	?	-57*	0%	?	-3%
COc1cccc(N2CCN(C(=O)c3cc4c(=O)n(Cc5cccnc5)ccc4nc3C)CC2)c1	nt	-24%	nt	2%	-11%	15%
O=C(CCc1ccccc1)N1CCN(c2ccccc2F)CC1	5%	3%	-4	4%	-7%	-3%
O=C(C[n+]1ccnc2ccccc21)c1ccc(Cl)cc1	nt	?	nt	-12%	15%	-30%
COc1ccc(NC(=O)COc2ccc(C(=O)NCc3cccnc3)cc2OC)cc1	-1%	?	7	26%	?	26%
C=CCNc1nc2c(c(=O)[nH]c(=O)n2C)n1CC(O)COc1ccc2ccccc2c1 (stereo not given)	5%	1%	21	-6%	-4%	4%
CCOc1cccc(C(=O)NC(=S)Nc2cccc(NC(=O)c3ccccc3Cl)c2)c1	-9%	21µM*	?	-24%	?	?
Nc1nonc1C(=O)NCCNCc1ccccc1F	nt	nt	nt	-23%	nt	22%
Cc1ccc(CNC(=O)C2CCCN(S(=O)(=O)c3c(C)n[nH]c3C)C2)cc1 (stereo not given)	0%	-21%	0	0%	?	5%
O=C(NCCc1ccccc1)C1CCN(Cc2cc3ccccc3n2Cc2ccccc2)CC1	nt	21µM*	nt	-14%	?	-23%
O=C(NNC(=O)C1[C@H]2CCCC[C@@H]12)Nc1cccc2ccccc12 (stereo not given in full)	-2%	?	2	-39%	-11%	0%
CC1Sc2ccc(C#N)cc2N(Cc2cccc(C(F)(F)F)c2)C1=O (stereo not given)	nt	?	55	-15%	?	-6%
COc1ccccc1C1=NOC(C(=O)N2CCN(C(=O)c3ccco3)CC2)C1 (stereo not given)	2%	10%	-9	14%	-12%	6%
CCCCn1nnnc1C(c1ccccc1)N1CCN(c2ncccc2C(F)(F)F)CC1 (stereo not given)	nt	18µM*	-51*	nt	?	nt
COc1ccc(NC(=O)CC2SC(=O)NC2=O)cc1 (stereo not given)	-1%	5.8µM*	-5	15%	2.3µM*	7%
SMILES	ASM inhibitor	TDP1 cell noCPT	IL-1B inflam inh	HepG2 viability	DT40 TDP1 CPT	TGFb SMAD3 inh
Cc1c(CCNC(=O)Cc2ccccc2)sc2nc(-c3ccc(F)cc3)nn12	nt	?	nt	-22%	?	?
CCn1c2ccccc2c2nnc(SCc3ccc(C(=O)OC)o3)nc21	-7%	23µM*	-21	-14%	18µM*	-3%
CCC(=O)N1N=C(c2ccc(C)o2)CC1c1ccc(N(C)C)cc1 (stereo not given)	-3%	-4%	?	7.1µM*	-15%	-2%
O=C1ON=C(c2ccccc2)/C1=C/c1ccc(-c2ccccc2[N+](=O)[O-])o1	-3%	15µM*	-110*	-37%	12µM*	20µM*
COc1cccc(CN2CCN(Cc3cc4ccccc4[nH]3)CC2CCO)c1 (stereo not given)	14%	?	-11	17%	?	22µM*
CCOc1ccccc1NC(=O)C(=O)/C=C(\O)c1cc(OC)ccc1OC	-3%	5.2µM*	76	-13%	5.8µM*	1%
Cc1ccc(C(=O)NNC(=O)c2ccc3ccccc3c2)cc1	-2%	?	2	-22%	-4%	-9%
Cc1nc(Cl)nc(N(C)c2ccccc2)c1[N+](=O)[O-]	-1%	?	-82*	-24%	?	3%
CCN(C(=O)COc1cc(=O)n(CC)c2ccccc12)c1cc(Cl)ccc1OC	3%	21µM*	16	-20%	?	-7%
NC(=O)CCC(=O)N1CCCC(C(=O)c2ccc(C(F)(F)F)cc2)C1 (stereo not given)	-3%	19%	-4	11%	-14%	6%
Cc1cc(C)c(S(=O)(=O)N2CCOCC2)c(C)c1N(C)S(=O)(=O)c1ccccc1	4%	?	i	-3%	-20%	14%
O=C(COC(=O)c1ccc2c(c1)OCCO2)NCCc1ccccc1	-3%	-4%	13	0%	-5%	3%
NC(=O)c1cc[n+](CC(=O)c2ccc(NC(=O)c3ccccc3)cc2)cc1	-4%	?	-11	0%	?	2%
Cc1ccc2[nH]c(=O)c(CN(Cc3ccccc3)Cc3nnnn3Cc3ccco3)cc2c1	nt	?	nt	0%	8.9µM*	10%
CC(=O)Nc1cc(-c2cccc(F)c2)cn2c(-c3ccc(S(C)(=O)=O)cc3)cnc12	nt	21µM*	-52*	0%	?	19%
O=C(OCc1ccc([N+](=O)[O-])cc1Cl)c1cnccn1	-1%	-9%	-5	0%	-26%	12%
O=[N+]([O-])c1ccc(C2CC(c3ccccc3)=Nc3ccccc3S2)cc1 (stereo not given)	-7%	21µM*	-20	-35%	?	?
COc1ccc(-c2csc(NC(=O)CSc3nnc(Nc4ccccc4C)s3)n2)cc1	0%	6.5µM*	20	-19%	6.5µM*	-15%
